According to the supplement of paper PMC3334620:
The full ranking holds about 33,000 sequences; the median of “E-score (-0.5 to 0.5)” is about -0.041, and the highest 2% start at about 0.37. The entries come from a sample that favours the highest values as a whole.

biological target: T1, Ecm22 (UniProt Q05958); test: PBM E-score (8-mer binding enrichment) (E-score (-0.5 to 0.5)); higher = stronger / more preferred TF binding; conditions: protein concentration: 200 nM; construct: GST-full length
T1 sequence: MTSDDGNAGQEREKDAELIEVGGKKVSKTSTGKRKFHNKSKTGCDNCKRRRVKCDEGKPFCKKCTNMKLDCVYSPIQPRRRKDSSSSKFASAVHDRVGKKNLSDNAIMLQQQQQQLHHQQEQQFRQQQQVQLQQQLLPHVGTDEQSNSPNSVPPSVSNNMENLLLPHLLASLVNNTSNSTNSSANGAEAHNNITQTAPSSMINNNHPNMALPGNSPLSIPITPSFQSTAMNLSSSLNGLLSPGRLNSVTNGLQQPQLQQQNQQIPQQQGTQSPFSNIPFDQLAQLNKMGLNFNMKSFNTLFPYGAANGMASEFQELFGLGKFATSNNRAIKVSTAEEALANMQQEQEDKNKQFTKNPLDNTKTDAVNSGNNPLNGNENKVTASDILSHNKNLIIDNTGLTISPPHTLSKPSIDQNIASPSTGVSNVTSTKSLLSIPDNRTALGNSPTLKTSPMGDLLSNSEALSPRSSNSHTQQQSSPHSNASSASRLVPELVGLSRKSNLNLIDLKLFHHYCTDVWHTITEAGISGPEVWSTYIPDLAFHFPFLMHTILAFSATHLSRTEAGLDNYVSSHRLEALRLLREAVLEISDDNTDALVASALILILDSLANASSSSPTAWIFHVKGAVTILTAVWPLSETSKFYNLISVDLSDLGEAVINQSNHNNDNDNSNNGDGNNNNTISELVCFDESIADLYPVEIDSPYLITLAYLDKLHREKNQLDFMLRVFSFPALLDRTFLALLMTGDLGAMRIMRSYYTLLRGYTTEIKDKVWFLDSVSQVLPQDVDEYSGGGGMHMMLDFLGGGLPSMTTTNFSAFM
Procedure: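 Universal 'all 10-mer' protein binding microarrays (Agilent AMADID 015681) probed with GST-tagged S. cerevisiae TFs (full-length or DBD) made by in vitro transcription/translation (PURExpress), about 100-200 nM. Bound TF was detected with fluorescent anti-GST. Each ungapped 8-mer (which stands for itself and its reverse complement) is scored by the PBM enrichment score (E-score), a modified Wilcoxon-Mann-Whitney statistic from -0.5 to +0.5, computed with the Universal PBM Analysis Suite. Scale: above 0.35 generally sequence-specific binding.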

Sequence	PBM E-score
GCCGTGCA	-0.305
AGACAAAG	0.0946
GAGCGAGC	0.354
GTGGAACA	0.0214
CACCGGAC	0.112
GCCTCGTA	0.481
AAACGACC	0.45
CTCCTCTC	-0.0778
AGTACGCG	0.197
AATCGTTC	0.426
CGCGTAAG	0.165
CACGAGGG	0.189
CGTTCGTC	0.314
ACTGTACT	-0.12
ACTCAACC	-0.0151
CCGGTTAA	0.132
AGTCGTCA	-0.236
CGGTCGTC	-0.0294
CTGACCCA	-0.312
AGGTACTG	-0.183
CGGCCTCC	-0.0189
AAGAGGTC	-0.207

Sequence	PBM E-score
AGGGTACC	-0.323
AAACGCAT	0.0604
ACCTAAAT	0.112
CAGTTTAG	-0.0933
CATTTACC	-0.0682
CACGTACG	0.338
AGTTCCTC	-0.117
GCCTCGGA	0.175
ATCTACGA	0.304
GACGAGTA	0.117
CGTAAACG	0.444
TCAACGAA	0.187
ATAGTACA	0.151
ACCGGACA	-0.108
ACTACGGC	-0.0479
TCCGTAGA	-0.0285
GACGAAGA	0.0867
AACGTATA	0.411
ATTCTACC	-0.12
CGTTCCGA	0.444
ATACGATA	0.458
GCTTACGA	0.386

Sequence	PBM E-score
GTACGATA	0.456
AGTACCGA	0.0799
ATACGACG	0.485
TAATCGCA	0.215
AAACGATA	0.435
AGGAGCGA	0.328
ATTCTACA	0.0155
GGACGATA	-0.213
ACGAGCAT	0.365
AGTTTAGC	-0.19
CCGCGTAC	0.231
GGCTCGAA	0.0317
CGATATGC	0.188
CATTAGGG	-0.168
GCGTCGAA	0.0462
CACGAAAC	0.147
GTCGGTCA	0.258
CATCGTAC	0.458
AACGTTCC	0.259
GCAACTGA	0.0723
GACGACAA	0.155
TGCAGCCA	-0.171

Sequence	PBM E-score
ACCCCCCA	-0.296
AGACTCAC	-0.22
GGCGATAC	0.0112
CCCGTATC	0.327
ACCAGCTA	-0.0229
GAAATCTC	0.129
AGTATACT	0.102
CTATACGC	0.403
CGTAAATA	0.377
GTCTCGGA	0.242
CCTGTACC	-0.0544
AGCCTAAC	-0.0712
AATCGTGC	0.221
ACCGGATG	0.0481
CTGAAGTA	-0.134
GGTACGTA	0.319
ACGAGACA	0.315
GGGTCGGA	0.135
ACTTCACG	-0.0496
AGACAGCA	-0.143
